# Source: PubChem BioAssay (NCATS)
# Inconclusive results are not listed. Where a call stands in place of a potency, no number is given. A structure can be active in one record and inactive in another. Calls of active or inactive are those of the source. Unless noted, calls follow the shape of the dose curve; as a rule, active = well fitted curve in the direction sought with a large enough effect; inconclusive = small, poorly fitted or top-dose-only effect, or another doubt; inactive = no such curve, though single readings can be large; an effect the other way counts as inactive or inconclusive.
# Assays:
# [1] = molecular target: Thioredoxin reductase 1, cytoplasmic (Rattus norvegicus) (UniProt O89049); assay: qHTS Assay for Inhibitors of Mammalian Selenoprotein Thioredoxin Reductase 1 (TrxR1) (AID 488773); details: Potency: inhibition;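 also: drop in NADPH fluorescence over an 8 min run after selenite addition; series mostly up to about 57 µM; nearly all actives have a fitted effect of over 40% in size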
# Thioredoxin reductase 1, cytoplasmic (Rattus norvegicus), sequence (O89049 whole entry, looked up): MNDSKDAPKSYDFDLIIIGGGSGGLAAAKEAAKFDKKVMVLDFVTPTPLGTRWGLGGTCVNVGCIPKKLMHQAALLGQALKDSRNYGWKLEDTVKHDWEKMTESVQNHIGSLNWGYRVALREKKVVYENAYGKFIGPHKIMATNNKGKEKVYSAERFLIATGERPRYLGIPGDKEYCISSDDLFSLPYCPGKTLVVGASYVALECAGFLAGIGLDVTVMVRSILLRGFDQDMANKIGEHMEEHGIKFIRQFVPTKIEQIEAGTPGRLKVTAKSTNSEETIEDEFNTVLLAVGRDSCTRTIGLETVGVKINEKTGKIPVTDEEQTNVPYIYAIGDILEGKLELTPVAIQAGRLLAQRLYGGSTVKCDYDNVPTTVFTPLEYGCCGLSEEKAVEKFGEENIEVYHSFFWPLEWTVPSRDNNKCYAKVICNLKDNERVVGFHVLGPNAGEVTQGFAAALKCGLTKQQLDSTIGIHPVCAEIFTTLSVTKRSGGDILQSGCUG
# In short: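 Steps: enzyme (90 nM) plus NADPH (400 uM final), 5 min at ~22 deg C; compound added, 15 min; selenite (400 uM final) added; fluorescence followed for 8 min. Concentration-response curves derived from the normalized delta values.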
# [2] = molecular target: Flap endonuclease 1 (Homo sapiens) (UniProt P39748); assay: qHTS Validation Assay for the Inhibitors of Human Flap endonuclease 1 (FEN1) (AID 488816)
# Flap endonuclease 1 (Homo sapiens), sequence (P39748 whole entry, looked up): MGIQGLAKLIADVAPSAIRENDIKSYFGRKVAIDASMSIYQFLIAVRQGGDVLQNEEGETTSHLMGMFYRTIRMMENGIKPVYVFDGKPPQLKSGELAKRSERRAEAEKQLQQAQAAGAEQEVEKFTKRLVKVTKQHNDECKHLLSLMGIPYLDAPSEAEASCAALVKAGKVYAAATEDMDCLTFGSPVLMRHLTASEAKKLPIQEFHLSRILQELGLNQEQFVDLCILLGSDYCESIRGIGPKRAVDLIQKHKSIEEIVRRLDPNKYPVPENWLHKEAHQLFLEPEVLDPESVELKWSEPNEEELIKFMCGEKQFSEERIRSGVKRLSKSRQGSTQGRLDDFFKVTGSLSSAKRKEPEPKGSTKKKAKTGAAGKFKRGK
# In short: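 Readings taken at 0 and 15 min after starting the reaction with 50 nM (final) substrate supplied the signal. Compounds had first sat with 10 nM FEN1 reagent for 15 min at room temperature. Values come from Hill-equation concentration-response fits.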
# [3] = molecular target: Methanococcus maripaludis chaperonin (MmCpn) (UniProt Q6LX38); assay: High-Throughput Screening for Modulators of Cytosolic Chaperonin Activity: MmCpn Primary Screen (AID 488978);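 also: 50 nM MmCpn enzyme hydrolysing 30 µM ATP at 37 °C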
# Methanococcus maripaludis chaperonin (MmCpn), sequence (Q6LX38 1-543): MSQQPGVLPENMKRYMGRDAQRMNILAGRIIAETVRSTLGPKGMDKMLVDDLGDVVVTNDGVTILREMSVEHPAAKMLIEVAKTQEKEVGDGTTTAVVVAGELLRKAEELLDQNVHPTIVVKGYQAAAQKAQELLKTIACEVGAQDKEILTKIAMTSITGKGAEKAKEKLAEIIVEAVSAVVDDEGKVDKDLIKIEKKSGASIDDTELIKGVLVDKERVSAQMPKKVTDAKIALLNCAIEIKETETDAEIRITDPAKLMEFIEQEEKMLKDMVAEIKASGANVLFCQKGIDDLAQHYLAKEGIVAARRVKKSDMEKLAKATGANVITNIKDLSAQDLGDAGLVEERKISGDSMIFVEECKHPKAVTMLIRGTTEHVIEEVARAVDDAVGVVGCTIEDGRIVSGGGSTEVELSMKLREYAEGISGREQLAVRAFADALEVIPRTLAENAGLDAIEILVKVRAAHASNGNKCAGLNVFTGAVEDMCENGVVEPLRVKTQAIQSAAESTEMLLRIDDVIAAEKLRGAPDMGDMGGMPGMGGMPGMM
# In short: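 Measures ATPase turnover of the M. maripaludis chaperonin (50 nM final) against 30 uM ATP over 10 min at 37C, with compound added 5 min beforehand at room temperature. ADP is quantified by HTRF immunodetection.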
# [4] = molecular target: Transient receptor potential cation channel subfamily V member 1 (Homo sapiens) (UniProt Q8NER1); assay: HTS Assay for Compounds that Act as Enhancers of the Vanilloid Receptor 1 (AID 488979)
# In short: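 Calcium influx kinetics via Fluo-8 (480/520 nm) in TRPV1-expressing cells, 2000/well cultured overnight at 35.5C. Compound-alone read 3 min (agonist phase), followed by EC20 capsaicin challenge for 2 min (enhancer phase).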
# [5] = molecular target: Thyrotropin receptor (Homo sapiens) (UniProt P16473); assay: qHTS Assay for Antagonists of the Thyroid Stimulating Hormone Receptor (AID 488980); also: series mostly up to about 58 µM
# Thyrotropin receptor (Homo sapiens), sequence (P16473 whole entry, looked up): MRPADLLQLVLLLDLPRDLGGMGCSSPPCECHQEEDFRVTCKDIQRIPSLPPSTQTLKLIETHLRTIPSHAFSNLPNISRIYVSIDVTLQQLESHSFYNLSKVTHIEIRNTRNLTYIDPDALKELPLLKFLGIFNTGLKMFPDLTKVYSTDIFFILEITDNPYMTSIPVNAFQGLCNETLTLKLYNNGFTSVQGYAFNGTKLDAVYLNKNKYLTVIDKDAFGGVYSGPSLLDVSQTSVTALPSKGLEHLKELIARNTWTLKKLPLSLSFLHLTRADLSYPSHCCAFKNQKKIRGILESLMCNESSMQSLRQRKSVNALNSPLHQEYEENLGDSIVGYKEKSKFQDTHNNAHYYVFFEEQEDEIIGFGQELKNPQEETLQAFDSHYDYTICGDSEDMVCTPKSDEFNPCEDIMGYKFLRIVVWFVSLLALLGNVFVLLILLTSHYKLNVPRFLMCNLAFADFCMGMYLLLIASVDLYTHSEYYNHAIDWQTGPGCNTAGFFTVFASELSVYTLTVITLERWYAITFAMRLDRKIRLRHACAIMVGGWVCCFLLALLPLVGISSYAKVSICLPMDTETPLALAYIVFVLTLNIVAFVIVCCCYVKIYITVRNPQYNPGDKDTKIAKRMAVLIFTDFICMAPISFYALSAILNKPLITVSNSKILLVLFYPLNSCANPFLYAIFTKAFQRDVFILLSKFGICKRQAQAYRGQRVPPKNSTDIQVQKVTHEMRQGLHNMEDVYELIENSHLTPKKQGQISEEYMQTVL
# In short: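 Cells expressing human TSHR (HEK293) are dispensed in HBSS/HEPES containing 70 uM RO 20-1724, compound is added, then TSH at EC80 (4 nM final). Antibody in lysis buffer follows, 30 minutes at room temperature before HTRF detection.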
# [6] = molecular target: D(1A) dopamine receptor (Homo sapiens) (UniProt P21728); assay: HTS Assay for Allosteric Agonists of the Human D1 Dopamine Receptor: Primary Screen for Agonists (AID 488981); also: potency is read from the fitted curve at half-maximal effect
# D(1A) dopamine receptor (Homo sapiens), sequence (P21728 whole entry, looked up): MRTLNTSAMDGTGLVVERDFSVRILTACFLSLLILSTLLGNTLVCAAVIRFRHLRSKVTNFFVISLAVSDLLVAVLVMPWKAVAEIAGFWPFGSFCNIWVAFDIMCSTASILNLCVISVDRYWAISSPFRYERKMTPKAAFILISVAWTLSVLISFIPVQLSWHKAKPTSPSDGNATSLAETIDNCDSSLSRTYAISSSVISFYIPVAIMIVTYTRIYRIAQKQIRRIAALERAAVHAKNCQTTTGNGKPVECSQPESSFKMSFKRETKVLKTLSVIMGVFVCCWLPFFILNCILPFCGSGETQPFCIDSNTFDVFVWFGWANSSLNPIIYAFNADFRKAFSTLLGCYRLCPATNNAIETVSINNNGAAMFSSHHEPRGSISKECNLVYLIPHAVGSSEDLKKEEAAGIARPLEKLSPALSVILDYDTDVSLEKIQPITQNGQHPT
# In short: (§1)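 Calcium flux in an inducible, force-coupled HEK293 Trex D1 line (overnight at 30 C): agonist mode is the 180 s kinetic read after compound; potentiator mode is the following 180 s read after dopamine at EC20.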
# [7] = molecular target: D(1A) dopamine receptor (Homo sapiens) (UniProt P21728); assay: HTS Assay for Allosteric Agonists of the Human D1 Dopamine Receptor: Primary Screen for Potentiators (AID 488982)
# In short: as §1
# [8] = Validation screen for small molecules that induce genotoxicity in human embryonic kidney (HEK293T) cells expressing luciferase-tagged ELG1 (AID 493106)
# In short: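 Reporter-gene quantitative HTS in HEK293T cells carrying luciferase-tagged ELG1, whose level climbs under genotoxic stress. Compound exposure lasts 16 hr at 37 °C before luciferase detection.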
# [9] = molecular target: Thyrotropin-releasing hormone receptor (Homo sapiens) (UniProt P34981); assay: qHTS for Small Molecule Agonists and Allosteric Enhancers of Human TRH Receptor: Validation Screen for Agonists (AID 493127;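 active = calcium activation more than 3 SD above the typical response in the agonist read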;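 also: intracellular calcium rise by fluo-8 fluorescence before TRH EC20 addition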); details: TRH receptor agonist cell assay; at 2 µM; stronger effect = higher value
# Thyrotropin-releasing hormone receptor (Homo sapiens), sequence (P34981 whole entry, looked up): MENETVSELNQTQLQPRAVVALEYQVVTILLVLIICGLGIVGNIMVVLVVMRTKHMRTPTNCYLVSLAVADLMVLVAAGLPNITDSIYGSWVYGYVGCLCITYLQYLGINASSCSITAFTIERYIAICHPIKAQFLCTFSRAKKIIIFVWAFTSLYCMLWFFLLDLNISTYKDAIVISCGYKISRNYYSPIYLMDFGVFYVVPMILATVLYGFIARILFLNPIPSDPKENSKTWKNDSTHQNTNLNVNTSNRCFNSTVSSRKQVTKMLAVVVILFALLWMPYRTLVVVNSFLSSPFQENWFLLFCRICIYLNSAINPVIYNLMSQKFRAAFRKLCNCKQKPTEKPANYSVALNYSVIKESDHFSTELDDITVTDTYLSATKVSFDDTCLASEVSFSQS
# In short: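 Gq-coupled calcium mobilization in TRHR cells after compound addition, monitored kinetically with fluo-8 dye on an FDSS reader.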
# [10] = Nrf2 qHTS screen for inhibitors: Validation (AID 493153; active = well fitted inhibition curve with a large enough effect in the main read-out, with a control signal flat, not every such curve was filed as active); details: viability change: measured here: cytotoxicity max response
# In short: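 Dose-response validation uses reporter A549 cells with firefly luciferase under an antioxidant response element. Compounds stay on cells 18-24 h at 37°C, and luminescence indicates Nrf2-driven transcription.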
# [11] = qHTS for Inhibitors of Cell Surface uPA Generation: Validation Assay (AID 493164);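 also: RAW 264.7 macrophage cells exposed to compound for 18 h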
# In short: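 RAW 264.7, 4000 cells/well, o/n plating; cpd 7-pt 1:5 dilution 2.45 nM–38.3 uM final; 18 h, 37 C/5% CO2; ATP-Lite, 5 s luminescence exposure.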
# [12] = molecular target: Galactokinase (Homo sapiens) (UniProt P51570); assay: qHTS Validation Assay for Inhibitors of Human Galactokinase (GALK) (AID 493189)
# Galactokinase (Homo sapiens), sequence (P51570 whole entry, looked up): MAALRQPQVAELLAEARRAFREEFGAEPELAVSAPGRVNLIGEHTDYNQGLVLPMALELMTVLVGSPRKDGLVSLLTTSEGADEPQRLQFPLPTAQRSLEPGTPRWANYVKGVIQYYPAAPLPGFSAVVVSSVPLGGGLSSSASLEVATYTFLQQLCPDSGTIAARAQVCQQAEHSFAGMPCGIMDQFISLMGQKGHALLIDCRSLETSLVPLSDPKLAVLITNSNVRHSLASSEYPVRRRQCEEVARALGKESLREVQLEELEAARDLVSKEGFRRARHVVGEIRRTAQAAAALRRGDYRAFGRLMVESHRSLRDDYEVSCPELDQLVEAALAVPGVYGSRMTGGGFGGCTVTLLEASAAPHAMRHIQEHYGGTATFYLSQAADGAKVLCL
# In short: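 Compounds were pin-transferred into ATP buffer, then GALK-galactose mix was added (final 5 nM enzyme, 100 uM galactose, 35 uM ATP). After 1 h at room temperature, remaining ATP was measured luminescently.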
# [13] = Validation screen for small molecules that induce DNA re-replication in SW480 colon adenocarcinoma cells (AID 504364)
# In short: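 Cells are treated 48 hr with test compound, stained 40 min with Hoechst at 37 C, and scanned for nuclear fluorescence; compounds inducing re-replication increase nuclei with elevated intensity.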
# [14] = molecular target: Peptidyl-prolyl cis-trans isomerase NIMA-interacting 1 (Homo sapiens) (UniProt Q13526); assay: qHTS Validation Assay to Find Inhibitors of Pin1 (AID 504536; active = well fitted inhibition curve with a large enough effect in the polarisation, with a control signal flat, not every such curve was filed as active; the % refers to the polarisation)
# Peptidyl-prolyl cis-trans isomerase NIMA-interacting 1 (Homo sapiens), sequence (Q13526 whole entry, looked up): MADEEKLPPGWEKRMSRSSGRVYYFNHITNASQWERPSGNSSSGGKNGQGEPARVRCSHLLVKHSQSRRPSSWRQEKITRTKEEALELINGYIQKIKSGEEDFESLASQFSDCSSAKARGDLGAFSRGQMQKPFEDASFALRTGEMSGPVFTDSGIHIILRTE
# In short: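 Fluorescence polarization competition: compounds (titration) displace HiFluor-488-labeled Pin1-1b peptide from Pin1 (0.3 uM final) in pH 7.5 HEPES buffer with DTT, 10 min at room temperature; %Activity normalized to no-enzyme wells, curves fitted.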
# [15] = molecular target: M-phase phosphoprotein 8 (Homo sapiens) (UniProt Q99549); assay: qHTS Validation Assay for Inhibitors for MPP8 Chromodomain Interactions with Methylated Histone Tails (AID 488949); also: potency is read from the fitted curve at half-maximal effect; nearly all actives have a fitted effect of over 55% in size
# In short: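 Disruption of the preformed MPP8–trimethyl-H3K9 peptide complex (both 50 nM, 30 min, RT) is measured after 30 min compound exposure, using AlphaScreen proximity beads; aurintricarboxylic acid titration serves as plate control.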
# [16] = molecular target: D(1A) dopamine receptor (Homo sapiens) (UniProt P21728); assay: HTS Assay for Allosteric Agonists of the Human D1 Dopamine Receptor: Primary Screen for Antagonists (AID 488983);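 also: calcium flux response to an EC80 dopamine challenge measured with no-wash dye; nearly all actives have a fitted effect of over 65% in size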; also: potency is read from the fitted curve at half-maximal effect
# In short: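 Screening of inducible HEK293 T-REx D1 cells: compound first, EC80 dopamine 180 s later, each phase read kinetically for calcium over 180 s.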
# [17] = molecular target: ATP-dependent 6-phosphofructokinase (Trypanosoma brucei brucei) (UniProt O15648); assay: qHTS Assay to Find Inhibitors of T. brucei phosphofructokinase: hit validation (AID 492961);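 also: luminescence reports ADP formed as PFK phosphorylates fructose-6-phosphate with ATP; series mostly up to about 51 µM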
# ATP-dependent 6-phosphofructokinase (Trypanosoma brucei brucei), sequence (O15648 whole entry, looked up): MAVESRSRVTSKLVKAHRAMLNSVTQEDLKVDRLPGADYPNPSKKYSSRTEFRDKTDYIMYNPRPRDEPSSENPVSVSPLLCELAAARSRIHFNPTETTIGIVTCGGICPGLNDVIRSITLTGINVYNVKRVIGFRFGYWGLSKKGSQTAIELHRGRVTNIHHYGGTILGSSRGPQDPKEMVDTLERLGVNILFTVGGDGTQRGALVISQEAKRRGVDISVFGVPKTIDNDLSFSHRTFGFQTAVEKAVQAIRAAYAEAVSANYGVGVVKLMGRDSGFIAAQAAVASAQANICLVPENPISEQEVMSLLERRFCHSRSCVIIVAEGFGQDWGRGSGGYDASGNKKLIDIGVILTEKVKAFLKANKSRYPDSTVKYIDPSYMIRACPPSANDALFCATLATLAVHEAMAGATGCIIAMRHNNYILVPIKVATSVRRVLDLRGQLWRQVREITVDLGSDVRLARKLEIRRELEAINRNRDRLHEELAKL
# In short: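 In this biochemical qHTS validation, titrated compounds were tested against 1.25 nM PFK with 0.1 mM ATP and 0.5 mM F6P. Percent activity came from controls lacking or containing enzyme.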
# [18] = molecular target: Chromobox protein homolog 1 (Homo sapiens) (UniProt P83916); assay: qHTS Validation Assay for Inhibitors of HP1-beta Chromodomain Interactions with Methylated Histone Tails (AID 488953); also: nearly all actives have a fitted effect of over 50% in size; also: potency is read from the fitted curve at half-maximal effect
# Chromobox protein homolog 1 (Homo sapiens), sequence (P83916 whole entry, looked up): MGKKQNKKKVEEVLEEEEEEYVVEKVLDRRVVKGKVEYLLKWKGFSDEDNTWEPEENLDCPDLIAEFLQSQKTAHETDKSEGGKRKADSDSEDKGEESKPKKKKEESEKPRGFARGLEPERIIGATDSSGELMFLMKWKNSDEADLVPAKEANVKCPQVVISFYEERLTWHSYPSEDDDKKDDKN
# In short: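 Measured as loss of AlphaScreen luminescence from streptavidin donor and nickel acceptor beads (10 ug/mL final) bridging HP1-beta and biotin-H3(1-18)K9me3, each 50 nM. Compounds met the preassembled complex for 30 min at RT.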
smiles,measurement,setting,value
CC(C)Oc1cccnc1N(C)C1CCN(Cc2ccccc2)CC1,Potency,[1],inactive
same,Potency,[2],inactive
same,outcome,[3],inactive
same,outcome,[4],inactive
same,outcome,[5],inactive
same,Potency,[6],inactive
same,outcome,[7],inactive
same,outcome,[8],inactive
same,activation,[9],0% (inactive)
same,outcome,[10],inactive
same,viability change,[10],1.23%
same,outcome,[11],inactive
same,outcome,[12],inactive
same,outcome,[13],inactive
same,outcome,[14],inactive
NC1CCc2cc(O)c(O)cc2C1 (stereo unspecified),Potency,[15],79.4 µM (active)
same,outcome,[3],inactive
same,outcome,[4],inactive
same,outcome,[5],inactive
same,Potency,[6],0.158 µM (active)
same,outcome,[7],inactive
same,Potency,[16],0.0891 µM (active)
same,outcome,[8],inactive
same,activation,[9],0.75% (inactive)
same,outcome,[10],inactive
same,viability change,[10],10.6%
same,outcome,[11],inactive
same,outcome,[12],inactive
same,outcome,[13],inactive
same,outcome,[14],inactive
CS(=N)(=O)CC[C@H](N)C(=O)O (stereo partly specified),Potency,[1],inactive
same,Potency,[2],inactive
same,outcome,[3],inactive
same,outcome,[4],inactive
same,outcome,[5],inactive
same,Potency,[6],inactive
same,outcome,[7],inactive
same,Potency,[16],inactive
same,outcome,[8],inactive
same,activation,[9],0.312% (inactive)
same,outcome,[10],inactive
same,viability change,[10],3.11%
same,outcome,[11],inactive
same,outcome,[12],inactive
same,outcome,[13],inactive
same,outcome,[14],inactive
CCCCCCCCCC(CC)c1ccc(S(=O)(=O)O)cc1 (stereo unspecified),Potency,[17],inactive
NC1CC1c1ccccc1 (stereo unspecified),Potency,[1],inactive
same,Potency,[2],inactive
same,Potency,[18],inactive
same,outcome,[4],inactive
same,outcome,[5],inactive
same,outcome,[8],inactive
same,activation,[9],1.44% (inactive)
same,outcome,[10],inactive
same,viability change,[10],-9.56%
same,outcome,[11],inactive
same,outcome,[12],inactive
same,outcome,[13],inactive
same,outcome,[14],inactive
O=C(O)COc1ccccc1,Potency,[17],inactive
CN[C@@H]1C[C@@H](c2ccc(Cl)c(Cl)c2)c2ccccc21,Potency,[1],inactive
same,Potency,[18],inactive
same,outcome,[3],inactive
same,outcome,[5],inactive
same,Potency,[6],12.6 µM (active)
same,outcome,[7],inactive
same,outcome,[8],inactive
same,activation,[9],29.8% (inactive)
same,outcome,[10],inactive
same,viability change,[10],3.66%
same,outcome,[11],inactive
same,outcome,[12],inactive
same,outcome,[13],inactive
same,outcome,[14],inactive
C[N+]1(C)C2CC(OC(=O)[C@H](CO)c3ccccc3)CC1C1OC12 (stereo partly specified),Potency,[2],inactive
same,Potency,[18],7.5 nM (active) and inactive
C1CCC(NC2CCCCC2)CC1,Potency,[17],inactive
CN(C)[C@@H]1C(=O)C(C(N)=O)=C(O)[C@@]2(O)C(=O)C3=C(O)c4c(O)cccc4[C@@](C)(O)[C@H]3[C@H](O)[C@@H]12,Potency,[17],inactive
NC(=O)CN1CC(O)CC1=O (stereo unspecified),Potency,[1],inactive
same,Potency,[18],inactive
same,outcome,[3],inactive
same,outcome,[4],inactive
same,outcome,[5],inactive
same,Potency,[6],inactive
same,outcome,[7],inactive
same,Potency,[16],inactive
same,Potency,[17],inactive
same,outcome,[8],inactive
same,activation,[9],1.25% (inactive)
same,outcome,[10],inactive
same,viability change,[10],1.59%
same,outcome,[11],inactive
same,outcome,[12],inactive
same,outcome,[13],inactive
same,outcome,[14],inactive
